Shown are actives, neighbours in structure and some others; about 3.6% of the full set was active somewhere.
Nrf2 block: Nrf2 pathway inhibition; A549 ARE-Fluc reporter, luciferase luminescence, 18-24 h; Potency, µM (doses to about 46 µM), without a hit: at the highest dose activity change, negative = inhibition, usual class: inhibitors; 360,000 tested, 2.1% active; also: % is scaled to controls: 0 for no effect and ±100 for the full control effect; nearly all actives have a fitted effect of over 60% in size
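Nrf2 activity is the BugLite luminescence, read 15 min after reagent at room temperature, following CellTiter-Fluor cytotoxicity readout (30 min, 37C). Compound titrations were applied for 18-24 h to 5000 A549 ARE_Fluc cells/well in 5% FBS OPTI-MEM.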
A549 viability: counter-screen for Nrf2 inhibitors: cytotoxicity in A549 cells. A549 ARE-Fluc cells, CellTiter-Fluor viability, 18-24 h. Potency, µM (series often up to 46 µM), without a hit: top-dose activity change, negative = cytotoxicity, usual class: inhibitors. 390,000 tested, 0.16% active. AID 504648; also: % is scaled to controls: 0 for no effect and ±100 for the full control effect
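A549 ARE_Fluc cells in 5% FBS OPTI-MEM were exposed to compounds in concentration-response for 18-24 h at 37 deg C. Viability was read by CellTiter-Fluor fluorescence (Ex 405/Em 525) after 30 min, before the luciferase read.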
HepG2 tox-1: counter-screen for TGF-b inhibitors: cytotoxicity in HepG2 cells. HepG2 CAGA-GFP viability, ATP luminescence, 18 h. Potency, µM (doses to about 46.1 µM), for the others: top-dose activity change, negative = cytotoxicity, most hits filed as cytotoxic. AID 588856. 410,000 tested, 0.76% active
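HepG2 CAGA-GFP cells (1000/well, DMEM with 1% FBS) received compound, then TGF-beta at 500 pg/mL final, and were incubated 18 hours at 37 degrees C. Viability was read by CellTiter-Glo luminescence. Media-only wells were set as complete cell-killing and DMSO as no toxicity.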
Nrf2 activator: activates Nrf2 signaling; AREc32 ARE-luciferase reporter (MCF7-derived line), luminescence, 24 h; Potency, µM (highest dose often 46.1 µM), for the others: at the highest dose activation, most hits filed as activators; 410,000 tested, 0.31% active; AID 624171; also: % of control where 0% means no effect; nearly all actives have a fitted effect of over 65% in size
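Nrf2 activation is followed as ARE-luciferase induction in the AREc32 line after one day of compound treatment; luminescence is read with Steady-Glo.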
TGFb SMAD3 inh: inhibitors of TGF-b signaling; Potency, µM (doses to about 46.1 µM), for inactives: top-dose activity, negative = inhibition, most hits filed as inhibitors; HepG2 CAGA-GFP TGF-b/SMAD3 reporter, GFP fluorescence, 18 h; TGF-beta stimulated, 500 pg/mL final; 410,000 tested, 1.2% active; AID 588855; also: % is scaled to controls: 0 for no effect and ±100 for the full control effect; nearly all actives have a fitted effect of over 65% in size
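Inhibition of TGF-beta-driven CAGA-GFP reporter expression in HEPG2 cells is measured by cellular GFP fluorescence after 18 h stimulation with 500 pg/mL recombinant TGF-beta in 1% FBS medium at 37 degrees C.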
TGFb CAGA inh: confirmation of TGF-b signaling inhibitors in HepG2 reporter cells; shares compounds with TGFb SMAD3 inh; HepG2 CAGA-GFP TGF-b reporter, GFP fluorescence, 18 h; cells stimulated with TGF-beta, 500 pg/mL; Potency, µM (titrated, usually from 46.1 µM), for the others: at the top dose activity, negative = inhibition, hits mostly inhibitors; 1,600 tested, 63% active; AID 720534; also: % is scaled to controls: 0 for no effect and ±100 for the full control effect; nearly all actives have a fitted effect of over 65% in size
HepG2 tox-2: counter-screen for TGF-b inhibitors: cytotoxicity in HepG2 cells; shares compounds with TGFb SMAD3 inh; HepG2 CAGA-GFP viability, ATP luminescence, 18 h; cells stimulated with TGF-beta, 500 pg/mL; Potency, µM (titrated, usually from 46.1 µM), inactives show at the top dose activity, negative = cytotoxicity, most hits filed as inhibitors; 1,600 tested, 27% active; AID 720535; also: % is scaled to controls: 0 for no effect and ±100 for the full control effect; nearly all actives have a fitted effect of over 70% in size
CCL64 TGFb inh: blocks TGF-b signaling in CCL64 reporter cells | shares compounds with TGFb SMAD3 inh | 1,600 tested, 41% active | Potency, µM (highest dose often 46.1 µM), inactives show at the highest dose activity, negative = inhibition, usual class: inhibitors | CCL64 CAGA-GFP reporter, TGF-b stimulated, GFP fluorescence, 18 h | AID 720536; also: nearly all actives have a fitted effect of over 65% in size
TGFb COP inh: TGF-b inhibition validated with COP promoter. shares compounds with TGFb SMAD3 inh. HepG2 COP-GFP TGF-b reporter, GFP fluorescence, 18 h; cells stimulated by added recombinant TGF-beta. Potency, µM (titrated, usually from 46.1 µM), for inactives: at the top dose activity, negative = inhibition, most hits filed as inhibitors. 1,600 tested, 3% active. AID 720537; also: nearly all actives have a fitted effect of over 70% in size
* marks the source's active call; other numbers are inactive results; ? = inconclusive; . = no result given; [ ] = remark or other dose. Calls follow the shape of the dose curve; as a rule, active = well fitted curve in the direction sought with a large enough effect; inconclusive = small, poorly fitted or top-dose-only effect, or another doubt; inactive = no such curve, though single readings can be large; an effect the other way counts as inactive or inconclusive. Potency is read from the fitted curve at half-maximal effect.

SMILES	Nrf2 block	A549 viability	HepG2 tox-1	Nrf2 activator	TGFb SMAD3 inh	TGFb CAGA inh	HepG2 tox-2	CCL64 TGFb inh	TGFb COP inh
Cc1ccc(NC(=O)C(C)c2ccc(-c3ccccc3)c(F)c2)cc1 (centres undefined)	14.6µM*	?	-32.9%	-0.2%	10µM*	-10.1%	-13.5%	0.3%	-1.8%
Cc1ccc(Cl)cc1N1CCN(C(=S)NCc2ccco2)CC1	?	-0.2%	-18.8%	5.8%	15.8µM*	16.4µM*	?	?	37.6%
Cc1n[nH]c(=O)nc1Nc1ccc(O)cc1	.	3.5%	1.4%	-0.1%	10.9%	.	.	.	.
Cc1cccc(C)c1NC(=O)CN(C)CCc1ccccc1	.	.	2.6%	0.2%	-7.5%	.	.	.	.
CCOc1cc(/C=C(/C#N)c2nc3ccccc3[nH]2)ccc1Oc1ccc([N+](=O)[O-])cn1	?	1.4%	-23.6%	5.0%	-20.8%	.	.	.	.
CC(C)(O)C#Cc1ccc([C@@H]2C[C@H]3CN(c4ccccc4)C(=O)[C@]34CCCN24)s1	?	-8.3%	-10.3%	-0.8%	2.24µM*	0.731µM*	?	5.17µM*	16.2%
CCOC(=O)N1CCN(C(=O)CCN2C(=O)COc3ccccc32)CC1	-6.0%	2.1%	4.3%	0.4%	2.5%	.	.	.	.
Cc1cccc(NC(=O)CSc2cccc3cccnc23)c1C	-3.6%	-2.1%	-40.5%	-0.1%[9.22 µM]	?	.	.	.	.
COc1cccc2c1C(CO)N1C(C#N)C3CC(C(=O)O)C(C1C2)N3C (centres undefined)	?	-18.2%	16.1%	-3.7%	1.26µM*	0.651µM*	0.517µM*	7.31µM*	-3.6%
CC/C(=N/NC(=O)CNc1ccc(Cl)cc1C)c1ccccc1	-7.6%	2.4%	12.2%	-0.3%	-17.6%	.	.	.	.
CCCCN(CC)CCCNC(=O)Cn1ncc2c3ccccc3n(C)c2c1=O	25.7%	-21.5%	-11.1%	0.2%	3.3%	.	.	.	.
Cc1ccccc1NC1=NCC(c2ccc([N+](=O)[O-])cc2)S1 (centres undefined)	-27.8%	-25.5%	-0.2%	-0.2%	4.47µM*	13µM*	?	8.2µM*	65.2%
CC(=O)N(C1=C(Cl)C(=O)c2ccccc2C1=O)C1CCCCC1	?	-29.0%	-88.6%	-3.1%	2.82µM*	3.26µM*	8.2µM*	4.61µM*	10.3µM*
Cc1cc(NC(=O)CS(=O)(=O)c2cn(Cc3cccc(Cl)c3)c3ccccc23)no1	.	.	3.5%	0.2%	17.8µM*	11.6µM*	-11.3%	-23.3%	20.7%
CC(OC(=O)C1CCN(S(=O)(=O)c2ccc3c(c2)OCCO3)CC1)C(=O)N(C)c1ccccc1 (centres undefined)	-13.4%	-4.4%	-2.4%	0.6%	-27.9%	.	.	.	.
O=C(Cc1cccs1)Nc1nc2c(ccc3ccccc32)s1	-25.3%	-6.4%	-26.3%	-1.5%	14.1µM*	16.4µM*	-18.9%	?	-3.1%

High-throughput results: PubChem BioAssay, National Center for Advancing Translational Sciences (NCATS)
